# Assay results taken from paper PMC11006913.
# Experiments:
# PRRX1 [1] = molecular target: PRRX1 (Homo sapiens, UniProt P54821 80-166, F113S); experiment: PBM; 200 nM protein, PBS; details: dsDNA, one strand shown
# PRRX1 [2] = molecular target: PRRX1 (Homo sapiens, UniProt P54821 80-166); experiment: PBM; 200 nM protein, PBS; details: dsDNA, one strand shown
# Sequence of PRRX1 (Homo sapiens, UniProt P54821 80-166) (P54821 80-166): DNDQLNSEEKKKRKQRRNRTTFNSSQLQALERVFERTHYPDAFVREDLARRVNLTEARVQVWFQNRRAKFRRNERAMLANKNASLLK
# Sequence of PRRX1 (Homo sapiens, UniProt P54821 80-166, F113S) (P54821 80-166 F113S): as the sequence (P54821 80-166) above, with F34S counted along it
sequence,measurement,setting,value
ACAGTCGG,binding signal,PRRX1 [1],"9.61 upbm affinity estimate (log intensity, higher = more binding, comparable within an allelic series)"
same,binding signal,PRRX1 [2],"9.49 upbm affinity estimate (log intensity, higher = more binding, comparable within an allelic series)"
AGGTCTTG,binding signal,PRRX1 [1],"9.4 upbm affinity estimate (log intensity, higher = more binding, comparable within an allelic series)"
same,binding signal,PRRX1 [2],"9.41 upbm affinity estimate (log intensity, higher = more binding, comparable within an allelic series)"
CCCCTTGC,binding signal,PRRX1 [1],"9.32 upbm affinity estimate (log intensity, higher = more binding, comparable within an allelic series)"
same,binding signal,PRRX1 [2],"9.53 upbm affinity estimate (log intensity, higher = more binding, comparable within an allelic series)"
ACGTCGCC,binding signal,PRRX1 [1],"9.31 upbm affinity estimate (log intensity, higher = more binding, comparable within an allelic series)"
same,binding signal,PRRX1 [2],"9.36 upbm affinity estimate (log intensity, higher = more binding, comparable within an allelic series)"
CCCAGGGA,binding signal,PRRX1 [1],"9.4 upbm affinity estimate (log intensity, higher = more binding, comparable within an allelic series)"
same,binding signal,PRRX1 [2],"9.28 upbm affinity estimate (log intensity, higher = more binding, comparable within an allelic series)"
CGTCACCC,binding signal,PRRX1 [1],"9.47 upbm affinity estimate (log intensity, higher = more binding, comparable within an allelic series)"
same,binding signal,PRRX1 [2],"9.31 upbm affinity estimate (log intensity, higher = more binding, comparable within an allelic series)"
GCTGGACC,binding signal,PRRX1 [1],"9.41 upbm affinity estimate (log intensity, higher = more binding, comparable within an allelic series)"
same,binding signal,PRRX1 [2],"9.43 upbm affinity estimate (log intensity, higher = more binding, comparable within an allelic series)"
CGTGTGCA,binding signal,PRRX1 [1],"9.54 upbm affinity estimate (log intensity, higher = more binding, comparable within an allelic series)"
same,binding signal,PRRX1 [2],"9.31 upbm affinity estimate (log intensity, higher = more binding, comparable within an allelic series)"
CGCGTCAG,binding signal,PRRX1 [1],"9.4 upbm affinity estimate (log intensity, higher = more binding, comparable within an allelic series)"
same,binding signal,PRRX1 [2],"9.26 upbm affinity estimate (log intensity, higher = more binding, comparable within an allelic series)"
GCACGTCC,binding signal,PRRX1 [1],"9.49 upbm affinity estimate (log intensity, higher = more binding, comparable within an allelic series)"
same,binding signal,PRRX1 [2],"9.27 upbm affinity estimate (log intensity, higher = more binding, comparable within an allelic series)"
AATATGCC,binding signal,PRRX1 [1],"9.8 upbm affinity estimate (log intensity, higher = more binding, comparable within an allelic series)"
same,binding signal,PRRX1 [2],"11.1 upbm affinity estimate (log intensity, higher = more binding, comparable within an allelic series)"
CCCAACGC,binding signal,PRRX1 [1],"9.62 upbm affinity estimate (log intensity, higher = more binding, comparable within an allelic series)"
same,binding signal,PRRX1 [2],"9.3 upbm affinity estimate (log intensity, higher = more binding, comparable within an allelic series)"
GACGACGC,binding signal,PRRX1 [1],"9.47 upbm affinity estimate (log intensity, higher = more binding, comparable within an allelic series)"
same,binding signal,PRRX1 [2],"9.16 upbm affinity estimate (log intensity, higher = more binding, comparable within an allelic series)"
CGACGTTA,binding signal,PRRX1 [1],"9.76 upbm affinity estimate (log intensity, higher = more binding, comparable within an allelic series)"
same,binding signal,PRRX1 [2],"11.1 upbm affinity estimate (log intensity, higher = more binding, comparable within an allelic series)"
GCCTCTCA,binding signal,PRRX1 [1],"9.4 upbm affinity estimate (log intensity, higher = more binding, comparable within an allelic series)"
same,binding signal,PRRX1 [2],"9.09 upbm affinity estimate (log intensity, higher = more binding, comparable within an allelic series)"
AATAGGGT,binding signal,PRRX1 [1],"10.2 upbm affinity estimate (log intensity, higher = more binding, comparable within an allelic series)"
same,binding signal,PRRX1 [2],"11.5 upbm affinity estimate (log intensity, higher = more binding, comparable within an allelic series)"
GACTCTAA,binding signal,PRRX1 [1],"10.1 upbm affinity estimate (log intensity, higher = more binding, comparable within an allelic series)"
same,binding signal,PRRX1 [2],"11.1 upbm affinity estimate (log intensity, higher = more binding, comparable within an allelic series)"
AGCACCCT,binding signal,PRRX1 [1],"9.32 upbm affinity estimate (log intensity, higher = more binding, comparable within an allelic series)"
same,binding signal,PRRX1 [2],"9.38 upbm affinity estimate (log intensity, higher = more binding, comparable within an allelic series)"
GCGCCAGA,binding signal,PRRX1 [1],"9.32 upbm affinity estimate (log intensity, higher = more binding, comparable within an allelic series)"
same,binding signal,PRRX1 [2],"9.56 upbm affinity estimate (log intensity, higher = more binding, comparable within an allelic series)"
GAATTATC,binding signal,PRRX1 [1],"10.5 upbm affinity estimate (log intensity, higher = more binding, comparable within an allelic series)"
same,binding signal,PRRX1 [2],"12.9 upbm affinity estimate (log intensity, higher = more binding, comparable within an allelic series)"
AGGTTTAA,binding signal,PRRX1 [1],"10.1 upbm affinity estimate (log intensity, higher = more binding, comparable within an allelic series)"
same,binding signal,PRRX1 [2],"11.4 upbm affinity estimate (log intensity, higher = more binding, comparable within an allelic series)"
CTGATGAA,binding signal,PRRX1 [1],"10 upbm affinity estimate (log intensity, higher = more binding, comparable within an allelic series)"
same,binding signal,PRRX1 [2],"11.2 upbm affinity estimate (log intensity, higher = more binding, comparable within an allelic series)"
ATCATCAC,binding signal,PRRX1 [1],"10.1 upbm affinity estimate (log intensity, higher = more binding, comparable within an allelic series)"
same,binding signal,PRRX1 [2],"11.5 upbm affinity estimate (log intensity, higher = more binding, comparable within an allelic series)"
ATCAATTC,binding signal,PRRX1 [1],"10.1 upbm affinity estimate (log intensity, higher = more binding, comparable within an allelic series)"
same,binding signal,PRRX1 [2],"11.9 upbm affinity estimate (log intensity, higher = more binding, comparable within an allelic series)"
AGCTCGCA,binding signal,PRRX1 [1],"9.52 upbm affinity estimate (log intensity, higher = more binding, comparable within an allelic series)"
same,binding signal,PRRX1 [2],"9.05 upbm affinity estimate (log intensity, higher = more binding, comparable within an allelic series)"
CGACGGAA,binding signal,PRRX1 [1],"9.54 upbm affinity estimate (log intensity, higher = more binding, comparable within an allelic series)"
same,binding signal,PRRX1 [2],"9.34 upbm affinity estimate (log intensity, higher = more binding, comparable within an allelic series)"
AGATCAAT,binding signal,PRRX1 [1],"10.1 upbm affinity estimate (log intensity, higher = more binding, comparable within an allelic series)"
same,binding signal,PRRX1 [2],"11.6 upbm affinity estimate (log intensity, higher = more binding, comparable within an allelic series)"
CCCGTACG,binding signal,PRRX1 [1],"9.21 upbm affinity estimate (log intensity, higher = more binding, comparable within an allelic series)"
same,binding signal,PRRX1 [2],"9.33 upbm affinity estimate (log intensity, higher = more binding, comparable within an allelic series)"
CCTGAGGC,binding signal,PRRX1 [1],"9.1 upbm affinity estimate (log intensity, higher = more binding, comparable within an allelic series)"
same,binding signal,PRRX1 [2],"9.44 upbm affinity estimate (log intensity, higher = more binding, comparable within an allelic series)"
ATTTTTAA,binding signal,PRRX1 [1],"10.4 upbm affinity estimate (log intensity, higher = more binding, comparable within an allelic series)"
same,binding signal,PRRX1 [2],"12 upbm affinity estimate (log intensity, higher = more binding, comparable within an allelic series)"
GCCAGCAC,binding signal,PRRX1 [1],"9.45 upbm affinity estimate (log intensity, higher = more binding, comparable within an allelic series)"
same,binding signal,PRRX1 [2],"9.5 upbm affinity estimate (log intensity, higher = more binding, comparable within an allelic series)"
AATGAGGG,binding signal,PRRX1 [1],"9.96 upbm affinity estimate (log intensity, higher = more binding, comparable within an allelic series)"
same,binding signal,PRRX1 [2],"11.2 upbm affinity estimate (log intensity, higher = more binding, comparable within an allelic series)"
AGGTTCGC,binding signal,PRRX1 [1],"9.34 upbm affinity estimate (log intensity, higher = more binding, comparable within an allelic series)"
same,binding signal,PRRX1 [2],"9.02 upbm affinity estimate (log intensity, higher = more binding, comparable within an allelic series)"
GAAAGACC,binding signal,PRRX1 [1],"9.56 upbm affinity estimate (log intensity, higher = more binding, comparable within an allelic series)"
same,binding signal,PRRX1 [2],"9.45 upbm affinity estimate (log intensity, higher = more binding, comparable within an allelic series)"
GAACAGCC,binding signal,PRRX1 [1],"9.48 upbm affinity estimate (log intensity, higher = more binding, comparable within an allelic series)"
same,binding signal,PRRX1 [2],"9.53 upbm affinity estimate (log intensity, higher = more binding, comparable within an allelic series)"
CGGACGAC,binding signal,PRRX1 [1],"9.43 upbm affinity estimate (log intensity, higher = more binding, comparable within an allelic series)"
same,binding signal,PRRX1 [2],"9.26 upbm affinity estimate (log intensity, higher = more binding, comparable within an allelic series)"
TTAACAAA,binding signal,PRRX1 [1],"10.5 upbm affinity estimate (log intensity, higher = more binding, comparable within an allelic series)"
same,binding signal,PRRX1 [2],"12.4 upbm affinity estimate (log intensity, higher = more binding, comparable within an allelic series)"
CAGAGAGC,binding signal,PRRX1 [1],"9.56 upbm affinity estimate (log intensity, higher = more binding, comparable within an allelic series)"
same,binding signal,PRRX1 [2],"9.55 upbm affinity estimate (log intensity, higher = more binding, comparable within an allelic series)"
AGCCTTTC,binding signal,PRRX1 [1],"9.3 upbm affinity estimate (log intensity, higher = more binding, comparable within an allelic series)"
same,binding signal,PRRX1 [2],"8.88 upbm affinity estimate (log intensity, higher = more binding, comparable within an allelic series)"
AATTCAGG,binding signal,PRRX1 [1],"9.89 upbm affinity estimate (log intensity, higher = more binding, comparable within an allelic series)"
same,binding signal,PRRX1 [2],"11.3 upbm affinity estimate (log intensity, higher = more binding, comparable within an allelic series)"
CGCGGGAC,binding signal,PRRX1 [1],"9.43 upbm affinity estimate (log intensity, higher = more binding, comparable within an allelic series)"
same,binding signal,PRRX1 [2],"9.4 upbm affinity estimate (log intensity, higher = more binding, comparable within an allelic series)"
CCGACCCC,binding signal,PRRX1 [1],"9.1 upbm affinity estimate (log intensity, higher = more binding, comparable within an allelic series)"
same,binding signal,PRRX1 [2],"9.36 upbm affinity estimate (log intensity, higher = more binding, comparable within an allelic series)"
AGGAGAGC,binding signal,PRRX1 [1],"9.35 upbm affinity estimate (log intensity, higher = more binding, comparable within an allelic series)"
same,binding signal,PRRX1 [2],"9.36 upbm affinity estimate (log intensity, higher = more binding, comparable within an allelic series)"
GCGGTTCC,binding signal,PRRX1 [1],"9.66 upbm affinity estimate (log intensity, higher = more binding, comparable within an allelic series)"
same,binding signal,PRRX1 [2],"9.31 upbm affinity estimate (log intensity, higher = more binding, comparable within an allelic series)"
CCGAACCC,binding signal,PRRX1 [1],"9.23 upbm affinity estimate (log intensity, higher = more binding, comparable within an allelic series)"
same,binding signal,PRRX1 [2],"9.29 upbm affinity estimate (log intensity, higher = more binding, comparable within an allelic series)"
ACTTTATG,binding signal,PRRX1 [1],"10 upbm affinity estimate (log intensity, higher = more binding, comparable within an allelic series)"
same,binding signal,PRRX1 [2],"10.9 upbm affinity estimate (log intensity, higher = more binding, comparable within an allelic series)"
ACGCGCGG,binding signal,PRRX1 [1],"9.42 upbm affinity estimate (log intensity, higher = more binding, comparable within an allelic series)"
same,binding signal,PRRX1 [2],"9.29 upbm affinity estimate (log intensity, higher = more binding, comparable within an allelic series)"
CTCCGTAC,binding signal,PRRX1 [1],"9.47 upbm affinity estimate (log intensity, higher = more binding, comparable within an allelic series)"
same,binding signal,PRRX1 [2],"9.24 upbm affinity estimate (log intensity, higher = more binding, comparable within an allelic series)"
GGACAACC,binding signal,PRRX1 [1],"9.36 upbm affinity estimate (log intensity, higher = more binding, comparable within an allelic series)"
same,binding signal,PRRX1 [2],"9.23 upbm affinity estimate (log intensity, higher = more binding, comparable within an allelic series)"
AACCAATT,binding signal,PRRX1 [1],"10.4 upbm affinity estimate (log intensity, higher = more binding, comparable within an allelic series)"
same,binding signal,PRRX1 [2],"12.6 upbm affinity estimate (log intensity, higher = more binding, comparable within an allelic series)"
GCGTGCCA,binding signal,PRRX1 [1],"9.08 upbm affinity estimate (log intensity, higher = more binding, comparable within an allelic series)"
same,binding signal,PRRX1 [2],"9.45 upbm affinity estimate (log intensity, higher = more binding, comparable within an allelic series)"
GAGGCTGC,binding signal,PRRX1 [1],"9.31 upbm affinity estimate (log intensity, higher = more binding, comparable within an allelic series)"
same,binding signal,PRRX1 [2],"9.36 upbm affinity estimate (log intensity, higher = more binding, comparable within an allelic series)"
CAAATGAG,binding signal,PRRX1 [1],"10.1 upbm affinity estimate (log intensity, higher = more binding, comparable within an allelic series)"
same,binding signal,PRRX1 [2],"11.5 upbm affinity estimate (log intensity, higher = more binding, comparable within an allelic series)"
GTGTTAAC,binding signal,PRRX1 [1],"10.1 upbm affinity estimate (log intensity, higher = more binding, comparable within an allelic series)"
same,binding signal,PRRX1 [2],"11.8 upbm affinity estimate (log intensity, higher = more binding, comparable within an allelic series)"
CCTACTTA,binding signal,PRRX1 [1],"10.1 upbm affinity estimate (log intensity, higher = more binding, comparable within an allelic series)"
same,binding signal,PRRX1 [2],"11.6 upbm affinity estimate (log intensity, higher = more binding, comparable within an allelic series)"
